PLCg1 inh: PLC-gamma1 (human) inhibition, primary screen | P19174 | purified PLC-gamma1, fluorogenic substrate, fluorescence | inhibition, % at 12.2 µM | 0.84% of 370,000 active; in the data active means inhibition above about 9.5%
PLC-beta3 inh: inhibitors of human phospholipase C beta3; inhibition, % at 12.2 µM; Purified PLC-beta3, fluorogenic substrate, fluorescence; 0.18% of 370,000 active; AID 720704; Q01970; in the data active means inhibition above about 11%
NPR2 activator: GC-B (human) receptor activation | P20594 | HEK293-GC-B cells, CNP EC30, cGMP TR-FRET; 0% at EC30 CNP, 100% saturating CNP | activation, % at 10 µM | 0.11% of 370,000 active | AID 1920062;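 active means activation at 10 µM reaching about 35% in either raw or pattern-adjusted values, limit read from the data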
M18AAP inhibitor: blocks P. falciparum M18 aspartyl aminopeptidase; inhibition, % at 7.35 µM; recombinant PfM18AAP, H-Glu-NHMec fluorogenic cleavage; 1.2% of 290,000 active; AID 1822;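 active means inhibition above the campaign mean inhibition over all tested compounds plus 3 SD, cut at about 28% in these data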
Rce1 inhib: inhibitors of yeast Ras-converting enzyme | yeast membranes, quenched prenylated peptide cleavage fluorescence | calls only | 0.27% of 290,000 active | AID 2563;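 active means fall in fluorescence gain of 50% or more versus controls, with final raw signal at or below 3038400; inconclusive means same 50% fall but final raw signal above 3038400; inactive means fall in fluorescence gain under 50%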
NPR1 activator: GC-A (human) enzyme activation; HEK293 GC-A cells, cGMP TR-FRET, EC30 ANP; 0% at EC30 ANP, 100% saturating ANP; activation, % at 10 µM; 0.14% of 370,000 active; in the data active means activation above about 40%
Target sequence (P16066 whole entry, looked up): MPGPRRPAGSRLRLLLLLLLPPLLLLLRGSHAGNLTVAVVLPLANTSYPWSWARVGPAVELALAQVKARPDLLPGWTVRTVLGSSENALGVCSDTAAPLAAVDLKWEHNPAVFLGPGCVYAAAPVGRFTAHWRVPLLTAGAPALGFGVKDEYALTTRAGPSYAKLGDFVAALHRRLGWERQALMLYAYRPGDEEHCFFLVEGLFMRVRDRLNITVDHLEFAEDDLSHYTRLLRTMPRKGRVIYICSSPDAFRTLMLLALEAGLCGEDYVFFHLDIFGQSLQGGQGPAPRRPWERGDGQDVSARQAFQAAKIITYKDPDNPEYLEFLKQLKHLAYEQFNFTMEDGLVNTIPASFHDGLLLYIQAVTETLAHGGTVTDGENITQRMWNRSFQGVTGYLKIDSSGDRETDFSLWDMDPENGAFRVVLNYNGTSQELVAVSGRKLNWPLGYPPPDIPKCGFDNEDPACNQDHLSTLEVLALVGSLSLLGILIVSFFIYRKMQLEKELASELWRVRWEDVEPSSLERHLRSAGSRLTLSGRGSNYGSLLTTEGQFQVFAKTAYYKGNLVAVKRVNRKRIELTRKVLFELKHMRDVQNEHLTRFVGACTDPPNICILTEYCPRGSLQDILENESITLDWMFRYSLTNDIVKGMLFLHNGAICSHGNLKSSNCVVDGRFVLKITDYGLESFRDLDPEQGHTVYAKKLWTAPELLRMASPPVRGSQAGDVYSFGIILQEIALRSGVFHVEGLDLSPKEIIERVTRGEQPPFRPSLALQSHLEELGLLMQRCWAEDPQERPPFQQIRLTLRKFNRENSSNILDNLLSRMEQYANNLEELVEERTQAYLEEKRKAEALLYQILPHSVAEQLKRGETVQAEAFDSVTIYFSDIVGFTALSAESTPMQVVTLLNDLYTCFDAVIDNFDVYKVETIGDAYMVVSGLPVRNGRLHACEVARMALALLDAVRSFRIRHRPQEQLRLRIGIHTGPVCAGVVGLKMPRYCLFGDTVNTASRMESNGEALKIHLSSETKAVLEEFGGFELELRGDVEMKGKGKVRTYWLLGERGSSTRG
Hits are given with their value; - = inactive; ? = inconclusive; . = no result given; + = active, no number. Shown are actives, neighbours in structure and some others; about 2.2% of the full set was active somewhere.

SMILES | PLCg1 inh | PLC-beta3 inh | NPR2 activator | M18AAP inhibitor | Rce1 inhib | NPR1 activator
C=CCNC(=S)N/N=C/c1cn(-c2ccccc2)nc1-c1ccc(OC)cc1 | - | - | 42 | - | - | -
CC(=O)N(c1ccccc1)c1nc(/C=C/C(=O)Nc2c(C)cc(C)cc2C)cs1 | - | - | 43 | - | - | 40
Cc1ccc(C)c(N)c1 | - | - | - | . | . | -
O=C(Nc1ccc(F)cc1)C1=CC(=O)N2CCN=C2S1 | . | . | . | 29 | - | .
OC(CC1CC12c1ccccc1-c1ncccc12)(c1ccccc1)c1ccccc1 (stereo not given) | - | - | - | - | - | -
Cc1cc(C)cc(NC(=O)NCCCN2CCN(c3ccc(F)cc3)CC2)c1 | - | - | - | . | . | -
COc1ccc(-n2c(SCc3cccc4ccccc34)nnc2-c2ccccc2)cc1 | - | - | - | . | . | -
COc1cc2c(cc1OC)C(C)N(C(=O)CCNC(=O)c1ccccc1)CC2 (stereo not given) | - | - | - | - | + | -
Cn1nccc1C(=O)N/N=C/c1c(O)ccc2ccccc12 | - | - | - | 28 | - | -
CC1(C(=O)N(CC(=O)NC2CCCC2)Cc2ccco2)CC(=O)N=C2C=CC=CN21 (stereo not given) | - | - | - | - | + | -
CN1C(=O)Cc2cc(S(=O)(=O)Nc3ccc(Cl)cc3)ccc21 | - | - | - | 29 | - | -
COc1ccc(S[C@]2(C(=O)N(C)C)CC(=O)N(c3ccc(Cl)cc3)[C@@H]2c2ccc(OC)cc2)cc1 | - | - | - | . | . | -
CCCCNC(=O)C1CCCN1C(=O)Nc1cc(Cl)cc(Cl)c1 (stereo not given) | - | - | - | . | . | -
O=C(COc1ccc(F)c(Cl)c1)N[C@H]1CCCN(CC2CC2)C1 | - | - | - | . | . | -
CCn1c(SCC(=O)Nc2cc(C)on2)nnc1-c1cccnc1 | . | . | - | - | - | -
Cc1cc(-c2n[nH]c(=S)n2N=Cc2ccc(OCc3ccccc3)cc2)n[nH]1 | - | - | - | . | . | -
COc1ccc(-c2noc(C3CCCN(C(=O)Nc4ccc(Cl)cc4)C3)n2)cc1 (stereo not given) | - | - | - | . | . | -
O=C(CNCc1ccccc1[N+](=O)[O-])N1CCC2(CC1)OCCO2 | - | - | - | . | . | -
CN1CCN(C(=S)c2ccc(-c3cc(Cl)ccc3Cl)o2)CC1 | - | - | 50.4 | - | - | -
C[C@H]1[C@@H](NCc2cccs2)CC[C@@]23CCCN2C(=O)CCC[C@@H]13 | - | - | - | . | . | -
O=C(NN=Cc1c(O)ccc2ccccc12)c1ccncc1 | - | - | - | . | . | -
C/C(=N\NC(=O)c1ccc(N2CCCC2=O)cc1)c1ccc(O)cc1O | - | - | - | 28 | - | -
CCn1c(=O)c(-c2cc(=O)[nH][nH]2)c(O)c2ccccc21 | - | - | - | 31 | - | -
Cc1[nH]n(-c2ccccc2)c(=O)c1C(C[N+](=O)[O-])c1ccc(Br)cc1 (stereo not given) | - | - | - | 30 | - | -
CCCCN(C)C(=O)C(Cc1ccccc1)NS(=O)(=O)c1ccc2c(c1)c(=O)n(C)c(=O)n2C (stereo not given) | - | - | 47 | - | - | -
SMILES | PLCg1 inh | PLC-beta3 inh | NPR2 activator | M18AAP inhibitor | Rce1 inhib | NPR1 activator
O=C1NC(c2ccccc2)=NC1(NS(=O)(=O)c1ccc(Cl)cc1)C(F)(F)F (stereo not given) | - | - | - | - | - | -
CCN(CC)C(=O)c1ccc(C(CCOC(=O)Oc2ccccc2)c2ccc(OC)cc2)cc1 (stereo not given) | - | - | - | . | . | -
CC(C)=CCC/C(C)=C/CNCC(=O)N1c2ccccc2[C@]2(C)C[C@@H]3C(=O)N(C/C=C(\C)CCC=C(C)C)CC(=O)N3[C@H]12 | - | - | - | . | . | -
COc1ccc(NC(=O)C2CCCN(S(=O)(=O)c3ccccc3)C2)c(OC)c1 (stereo not given) | 12.1 | - | - | - | - | -
COC1OC(COCc2ccccc2)C2OC(C)(C)OC2C1O (stereo not given) | - | - | - | . | . | -
O=C(COC(=O)c1cnc(Cl)c(Cl)c1)c1ccc(F)cc1 | - | - | - | . | . | 52
Cc1ccc(S(=O)(=O)CCc2nnc(NC(=O)C3CCCCC3)s2)cc1 | - | - | - | - | - | -
O=C1CSc2ccc(C(=O)N3CCCC(C(=O)N4CCCCC4)C3)cc2N1 (stereo not given) | - | - | - | . | . | -
CCOC(=O)CC[C@@]1(C(=O)OCC)C[C@@H](CC(=O)NCCc2ccccc2OC)C(=O)N2CCCC=C21 | - | - | - | . | . | -
